Assay outcomes: PubChem, National Center for Advancing Translational Sciences (NCATS)
FBPA coupling cs: qHTS Assay for Inhibitors of Fructose-1,6-bisphosphate Aldolase from Giardia Lamblia: Coupling assay counterscreen; actives 0.67% (n = 290,000); activity change, negative = inhibition, % at 58.2 µM, hits read low; coupling enzyme system counterscreen, AmpLite Red fluorescence; in the data active = activity change below about -30%; note: % is set by controls: 0 for no effect and ±100 for the full control effect
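Final compound at 57.5 uM, incubated 10 min at RT with coupling enzyme reagent (glyceraldehyde-3-phosphate), then 20 min with substrate and AmpLite Red detection. Fluorescence read at 525/598 nm; tests interference with the coupling assay, not aldolase inhibition.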
RXFP1 antagonist: qHTS Assay for Antagonists of the Relaxin Receptor RXFP1; activity change, negative = inhibition, % at 57.5 µM; HEK293-RXFP1, relaxin-stimulated cAMP HTRF, 30 min; hits give low values; Relaxin receptor 1 (Homo sapiens), Q9HBX9; actives 0.59% (n = 350,000);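 active = activity change of -60% or lower, but not beyond a set lower limit; inconclusive = change between -60% and -40%, or beyond the set limit; inactive = change above -40%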; note: % is set by controls: 0 for no effect and ±100 for the full control effect
Target sequence (Q9HBX9 whole entry, looked up): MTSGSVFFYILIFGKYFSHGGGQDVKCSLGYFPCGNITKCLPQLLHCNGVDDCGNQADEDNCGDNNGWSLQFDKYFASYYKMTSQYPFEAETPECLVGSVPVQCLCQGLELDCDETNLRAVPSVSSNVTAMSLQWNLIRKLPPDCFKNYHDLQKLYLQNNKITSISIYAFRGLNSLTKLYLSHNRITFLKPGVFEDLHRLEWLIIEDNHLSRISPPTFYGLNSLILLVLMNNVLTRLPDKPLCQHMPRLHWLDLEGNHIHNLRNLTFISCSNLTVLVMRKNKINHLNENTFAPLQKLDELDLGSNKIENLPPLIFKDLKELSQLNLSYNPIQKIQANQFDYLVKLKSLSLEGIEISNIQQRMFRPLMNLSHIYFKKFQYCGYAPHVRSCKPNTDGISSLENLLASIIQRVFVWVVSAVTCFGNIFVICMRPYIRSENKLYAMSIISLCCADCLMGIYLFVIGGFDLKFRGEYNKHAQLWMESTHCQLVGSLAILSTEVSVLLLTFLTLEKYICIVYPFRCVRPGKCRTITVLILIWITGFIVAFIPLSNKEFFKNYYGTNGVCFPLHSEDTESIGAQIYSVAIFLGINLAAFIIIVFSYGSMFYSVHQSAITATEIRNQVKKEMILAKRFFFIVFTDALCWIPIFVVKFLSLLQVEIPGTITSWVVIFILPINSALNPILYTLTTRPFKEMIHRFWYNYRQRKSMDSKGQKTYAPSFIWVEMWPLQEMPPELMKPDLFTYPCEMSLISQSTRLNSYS
Giardia killer: Small Molecules that selectively kill Giardia lamblia: qHTS; activity change, % at 7.66 µM, hits read low; AID 540267, 2011; Giardia lamblia trophozoite viability; actives 0.15% (n = 340,000); in the data active = activity change below about -80%; inconclusive = between about -30% and that limit;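 note: parasites exposed to compound for two days anaerobically before the ATP read; % is set by controls: 0 for no effect and ±100 for the full control effect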
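Compounds were tested on trophozoites seeded at 100 cells/well and held 48 hrs at 37 deg C anaerobically. An ATP-based luminescent kit measured the remaining live cells.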
gsp ag: qHTS for Agonist of gsp, the Etiologic Mutation Responsible for Fibrous Dysplasia/McCune-Albright Syndrome: qHTS; gsp mutant cells, cAMP HTRF, 30 min; Potency, µM (doses to about 76.9 µM), for inactives: at the top dose activation (cAMP increase), most hits filed as activators; actives 0.13% (n = 340,000); AID 624287, 2012; active = well fitted activation curve with a large enough effect; inconclusive = small, poorly fitted or top-dose-only effect, or another doubt; inactive = no such curve, though single readings can be large or run the other way; cell line not stated here;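 note: phosphodiesterase inhibitor Ro 20-1724 added with compounds to block cAMP breakdown; potency is the fitted concentration of half-maximal effect; nearly all actives have a fitted effect of over 60% in size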
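Cells in DMEM/10% FBS with G418 were pretreated with compounds in DMSO plus […] (300 uM stock) for 30 min at 37C. cAMP was measured by HTRF (cAMP-d2 plus anti-cAMP antibody-K) after 30 min at room temperature.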
gsp antagonist: qHTS for Antagonists of gsp, the Etiologic Mutation Responsible for Fibrous Dysplasia/McCune-Albright Syndrome: qHTS. actives 0.4% (n = 340,000). gsp-mutant cells, cAMP HTRF, 30 min. Potency, µM (top dose mostly 76.9 µM), inactives show top-dose activity change, negative = inhibition, usual class: inhibitors. AID 624288, 2012; calls by dose curve; cell line not stated here;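 note: intracellular cAMP measured with PDE inhibitor Ro 20-1724 present during compound exposure; potency is the fitted concentration of half-maximal effect; % is set by controls: 0 for no effect and ±100 for the full control effect; nearly all actives have a fitted effect of over 65% in size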
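G418-selected cells were plated in DMEM/10% FBS for 16-24 h at 37C, then treated with compounds plus the PDE inhibitor […] (300 uM solution added) for 30 min at 37C. Intracellular cAMP was measured by HTRF after 30 min lysis at room temperature.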
RXFP1 ag: qHTS Assay for Agonists of the Relaxin Receptor RXFP1 | Relaxin receptor 1 (Homo sapiens), Q9HBX9 | HEK293T-RXFP1 cAMP TR-FRET, 30 min; response scale: percent of porcine relaxin response, buffer zero | Potency, µM (highest dose often 57.5 µM), for the others: at the top dose activation, actives largely listed as activators | actives 0.3% (n = 370,000); active = well fitted activation curve with a large enough effect; inconclusive = small, poorly fitted or top-dose-only effect; note: potency is the fitted concentration of half-maximal effect; % is set by controls: 0 for no effect and ±100 for the full control effect; nearly all actives have a fitted effect of over 60% in size
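cAMP rise read by TR-FRET after 30 min, 37C compound exposure (up to 58 uM) in RXFP1-transfected HEK293 cells with Ro 20174 present. EC50 from Hill-equation fits, with 29 nM porcine relaxin as 100% and buffer as basal.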
Active calls of the source: *; u = inconclusive; x = no result given; ! = not confirmed by another sample; [ ] = dose if it differs, or a comment. Sampled rows, rich in hits. Any-hit rate of the full collection: about 1.6%.

SMILES	FBPA coupling cs	RXFP1 antagonist	Giardia killer	gsp ag	gsp antagonist	RXFP1 ag
CCn1cc(C(=O)OCC(=O)NCc2ccc3c(c2)OCO3)c(=O)c2ccc(C)nc21	-1	-11	-6	12%	-2%	2%
O=C1C2=C(c3ccccc31)[N+](=O)C1CCCCC1N2[O-] (stereo not given)	-38*	3	11	0%	-6%	0%
O=C(OCc1ccc(F)cc1)c1ccc2c(c1)-c1ccccc1C2=O	x	-6	9	-27%	-3%	1%
N#C/C(=C\c1cc(Cl)c(OCc2ccc(Cl)cc2)c(Cl)c1)C(N)=O	-2	x	x	x	x	3%
CCOc1ccc(-c2cn(-c3ccccc3OC)c(=S)[nH]2)cc1	0	-20	-8	-42%	5%	4%
O=S(=O)(c1cccc(NC(=S)N2CCN(c3ccc(F)cc3)CC2)c1)C(F)F	-1	-2	-14	-13%	u	0%
COC(=O)CCC(=O)OC1(C)C(=O)C=C2C=C(C3CC3)N(C3CC3)C=C2C1=O (stereo not given)	-47*!	x	-2	x	6%	-2%
O=C(CC(c1ccccc1)c1ccccc1O)NCc1ccccc1Cl (stereo not given)	0	-15	-10	0%	35µM*	1%
CCOC(=O)COc1ccc(/C=C/[N+](=O)[O-])c(OCC(=O)OCC)c1	0	-69*	9	10%	17%	3%
CCOc1ccccc1C(=O)Nc1c[nH]c(=O)[nH]c1=O	-33*	-4	5	2%	10%	4%
c1ccc(-c2nc(-n3ccnc3)nc(-n3ccnc3)n2)cc1	-51*	-12	2	0%	-21%	0%
Cc1cccc(OCCCC(=O)Nc2nc3ccccc3[nH]2)c1	-2	4	-1	12%[15.4 µM]	-5%	0%
CC(C)C(=O)N1CCN(c2ccccc2NC(=O)c2ccc(Br)o2)CC1	x	7	-6	11%	u	x
NC(=O)NS(=O)(=O)c1ccc(Cl)cc1	x	10	x	x	x	x
CCOc1ccc(-n2cc(-c3ccc(OC)c(OC)c3)[nH]c2=S)cc1	-1	-76*	16	29%	-16%	4%
CC(=O)c1cccc(NC(=O)CN2CCN(S(=O)(=O)/C=C/c3ccccc3)CC2)c1	x	7	-1	-11%	-11%	0%
O=C(Nc1ccc2c(c1)CCC2)C1CCCN(c2ncccn2)C1 (stereo not given)	-4	-7	2	0%	9%	3%
CCCCc1ccc(NC(=O)CSc2nc(=O)n(CCN(CC)CC)c3c2CCCC3)cc1	x	-16	-8	10%	-5%	2%
Cc1ccc(NC(=O)c2ccc3c(c2)C(=O)N(CC2CCCO2)C3=O)cc1C (stereo not given)	1	-36	-2	-17%	-25%	0%
Cc1nc2ccc(N=NN(C)C)cc2[nH]1	-35*	5	-11	3%	4%	-2%
COC(=O)c1cc(NC(=O)CN(C)Cc2ccccc2)cc(C(=O)OC)c1	2	-6	-5	-1%[15.4 µM]	-10%	-1%
COc1ccc(/C=N/NC(=O)c2ccccc2O)cc1Cn1cc(Cl)cn1	8	-21	3	-36%	-32%	-3%
Cc1c(C(=O)NCCO)[n+](=O)c2ccccc2n1[O-]	x	-8	x	x	x	x
O=C1S/C(=C/c2ccc(N3CCOCC3)o2)C(=O)N1Cc1ccc(F)cc1	x	-6	18	1%	19%	1%
